Experimental data as given in PubChem BioAssay (NCATS).
A number with no mark means an inactive call. Inconclusive results are not listed. Entries that show only a call come without a potency. Activity calls are given as the source filed them. Unless noted, calls follow the shape of the dose curve; as a rule, active = well fitted curve in the direction sought with a large enough effect; inconclusive = small, poorly fitted or top-dose-only effect, or another doubt; inactive = no such curve, though single readings can be large; an effect the other way counts as inactive or inconclusive.

Columns and labels:
[1] = Validation of Assay for Modulators of Lamin A Splicing (AID 1459; active = well fitted curve in the direction sought with a large enough effect in the signal ratio; the % refers to the signal ratio;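 also: cells exposed to compound for two days before reading; ratio rise marks activators and ratio drop marks inhibitors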)
Outline: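 S3 HeLa cells stably expressing a lamin A-EGFP splicing minigene and DsRed2 were seeded at 600 cells/well in Opti-MEM with 2% FBS, pin-dosed, and incubated 48 hrs at 37 °C, 5% CO2. Laser-scanning cytometry (488 nm) gave GFP/RFP total intensity ratio.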

[2] = biological target: DNA repair nuclease/redox regulator APEX1 (Homo sapiens) (UniProt P27695); assay: qHTS Validation Assay for Inhibitors of the Human Apurinic/apyrimidinic Endonuclease 1 (APE1) (AID 1705;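 also: TAMRA fluorescence gain over two minutes as APE1 cuts a quenched THF abasic duplex; series mostly up to about 57 µM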)
Sequence of DNA repair nuclease/redox regulator APEX1 (Homo sapiens) (P27695 whole entry, looked up): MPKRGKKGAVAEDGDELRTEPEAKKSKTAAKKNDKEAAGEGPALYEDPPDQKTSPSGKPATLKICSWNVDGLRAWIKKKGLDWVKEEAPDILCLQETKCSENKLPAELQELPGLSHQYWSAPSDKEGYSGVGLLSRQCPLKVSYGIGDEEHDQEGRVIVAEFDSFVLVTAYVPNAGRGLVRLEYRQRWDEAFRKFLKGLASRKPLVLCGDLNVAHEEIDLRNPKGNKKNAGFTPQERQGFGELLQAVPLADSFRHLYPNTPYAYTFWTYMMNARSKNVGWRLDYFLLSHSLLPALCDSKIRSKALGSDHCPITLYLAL
Outline: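 Human APE1 was preincubated with compound for 15 min at room temperature, then 50 nM (final) THF-abasic double-stranded DNA substrate bearing 5'-TAMRA and 3'-BHQ-2 was added. Incision-driven fluorescence rise (ex 525/em 598 nm) was read kinetically.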

[3] = Counterscreen for APE1 Inhibitors: Fluorescent Dye Displacement Validation Assay (AID 1707)
Outline: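 Thiazole Orange displacement from dsDNA: 250 nM ThO with 50 nM TAMRA-labelled abasic-site (tetrahydrofuran) duplex in 50 mM Tris-HCl pH7.5, 50mM NaCl, 2 mM MgCl2, 0.01% Tween-20. Loss of endpoint fluorescence (ex 480 nm, em 540 nm) flags DNA binders.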

[4] = qHTS for differential inhibitors of proliferation of Plasmodium falciparum line Dd2 (AID 1882); conditions: Potency: Plasmodium falciparum Dd2 proliferation inhibition; also: nearly all actives have a fitted effect of over 65% in size; also: potency is read from the fitted curve at half-maximal effect
Outline: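 Dd2-infected erythrocytes (0.3% parasitemia, 2.5% hematocrit final) incubated with compound 72 h at 37 C, 5% CO2; lysed with saponin/Triton buffer containing SYBR Green I, incubated overnight in the dark, then read by fluorescence (485/535 nm). Normalized to 0.29 uM artemisinin and DMSO.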

[5] = biological target: Ferritin light chain (Equus caballus) (UniProt P02791); assay: qHTS Validation Assay for Identification of Novel General Anesthetics (AID 2323); also: series mostly up to about 77 µM
Sequence of Ferritin light chain (Equus caballus) (P02791 2-175 limits assumed): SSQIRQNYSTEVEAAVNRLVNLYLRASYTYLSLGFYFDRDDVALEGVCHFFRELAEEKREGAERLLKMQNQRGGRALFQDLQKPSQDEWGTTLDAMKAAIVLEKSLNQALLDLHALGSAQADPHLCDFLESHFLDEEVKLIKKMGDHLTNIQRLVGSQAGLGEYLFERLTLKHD
Outline: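 Competitive displacement of profluorescent 1-aminoanthracene (1-AMA, 50% saturated solution in PBS) from 10 uM horse-spleen apoferritin. Compounds incubated 10 min at room temperature; fluorescence read at 380 nm excitation/535 nm emission, normalized to free 1-AMA and complex, fitted with four-parameter Hill equation.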

[6] = biological target: ATP-dependent DNA helicase Q1 (Homo sapiens) (UniProt P46063); assay: qHTS Validation Assay for Inhibitors of RecQ-Like Dna Helicase 1 (RECQ1) (AID 2353)
Outline: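 50 nM RECQ1T1 preincubated 15 min with compound in Tris pH 8.0 buffer with MgCl2, DTT, Tween-20 and 2.5 ug/ml poly(dI-dC); started with 200 nM TAMRA/BHQ-2 forked duplex and 2 mM ATP. Unwinding read as fluorescence (525/598 nm), two reads 2 h apart.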

[7] = Validation screen for small molecules that induce DNA re-replication in MCF 10A normal breast cells (AID 463097); also: nearly all actives have a fitted effect of over 60% in size
Outline: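 Readout: Hoechst nuclear fluorescence intensity, 405 ex / 500-530 em, by scanning plate imager; re-replication scored as increase in nuclei with elevated DNA content. Cells exposed to compound 48 hr, 37 C, 5% CO2 beforehand.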

[8] = Quantitative high throughput screen for delayed death inhibitors of the malarial parasite plastid, 96 hour incubation (AID 488745); also: nearly all actives have a fitted effect of over 70% in size; also: potency is read from the fitted curve at half-maximal effect
Outline: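 Luciferase-expressing P. falciparum in erythrocytes (2% hematocrit, 0.1% parasitemia) incubated with compound for 96 h at 37 C, 5% CO2, in RPMI 1640 with 0.5% Albumax. Growth inhibition read as decreased luminescence.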

[9] = Quantitative high throughput screen for delayed death inhibitors of the malarial parasite plastid, 48 hour incubation (AID 488752); also: nearly all actives have a fitted effect of over 65% in size; also: potency is read from the fitted curve at half-maximal effect
Outline: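 Erythrocytes infected with firefly luciferase-expressing P. falciparum (2% hematocrit, 0.1% parasitemia) cultured with compound for 48 h at 37 C, 5% CO2, in RPMI 1640/0.5% Albumax. Growth inhibition read as loss of luminescence.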

[10] = biological target: Transient receptor potential cation channel subfamily V member 1 (Homo sapiens) (UniProt Q8NER1); assay: HTS Assay for Compounds that Act as Enhancers of the Vanilloid Receptor 1 (AID 488979)
Sequence of Transient receptor potential cation channel subfamily V member 1 (Homo sapiens) (Q8NER1 whole entry, looked up): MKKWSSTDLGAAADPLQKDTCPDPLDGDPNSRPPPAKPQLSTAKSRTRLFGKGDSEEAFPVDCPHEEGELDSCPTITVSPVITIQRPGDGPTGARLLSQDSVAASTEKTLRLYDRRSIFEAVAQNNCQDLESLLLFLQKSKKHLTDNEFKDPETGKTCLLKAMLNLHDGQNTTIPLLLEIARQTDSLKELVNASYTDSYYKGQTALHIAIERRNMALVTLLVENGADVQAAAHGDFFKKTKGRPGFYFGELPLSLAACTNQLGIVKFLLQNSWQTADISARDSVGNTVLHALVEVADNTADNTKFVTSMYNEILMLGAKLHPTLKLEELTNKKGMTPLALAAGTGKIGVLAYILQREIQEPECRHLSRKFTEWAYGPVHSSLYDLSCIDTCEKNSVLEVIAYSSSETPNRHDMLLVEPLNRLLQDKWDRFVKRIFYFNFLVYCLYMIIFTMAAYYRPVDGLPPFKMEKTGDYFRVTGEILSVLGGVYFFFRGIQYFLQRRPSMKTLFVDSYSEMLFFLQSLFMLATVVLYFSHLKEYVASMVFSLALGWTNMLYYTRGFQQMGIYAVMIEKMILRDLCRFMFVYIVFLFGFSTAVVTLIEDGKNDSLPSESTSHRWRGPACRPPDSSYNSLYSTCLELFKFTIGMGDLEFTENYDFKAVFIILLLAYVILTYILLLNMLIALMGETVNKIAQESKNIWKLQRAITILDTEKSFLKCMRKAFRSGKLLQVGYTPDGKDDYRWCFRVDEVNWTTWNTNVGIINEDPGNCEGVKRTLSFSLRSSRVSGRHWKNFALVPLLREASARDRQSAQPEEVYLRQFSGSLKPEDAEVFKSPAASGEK
Outline: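 TRPV1-expressing cells loaded with Fluo-8 calcium dye; compounds added and calcium influx read kinetically for 3 min (agonist phase), then capsaicin at EC20 added and read 2 min more for enhancement. Fluorescence ex 480/em 520 nm.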

[11] = biological target: Thyrotropin receptor (Homo sapiens) (UniProt P16473); assay: qHTS Assay for Antagonists of the Thyroid Stimulating Hormone Receptor (AID 488980); also: series mostly up to about 58 µM
Sequence of Thyrotropin receptor (Homo sapiens) (P16473 whole entry, looked up): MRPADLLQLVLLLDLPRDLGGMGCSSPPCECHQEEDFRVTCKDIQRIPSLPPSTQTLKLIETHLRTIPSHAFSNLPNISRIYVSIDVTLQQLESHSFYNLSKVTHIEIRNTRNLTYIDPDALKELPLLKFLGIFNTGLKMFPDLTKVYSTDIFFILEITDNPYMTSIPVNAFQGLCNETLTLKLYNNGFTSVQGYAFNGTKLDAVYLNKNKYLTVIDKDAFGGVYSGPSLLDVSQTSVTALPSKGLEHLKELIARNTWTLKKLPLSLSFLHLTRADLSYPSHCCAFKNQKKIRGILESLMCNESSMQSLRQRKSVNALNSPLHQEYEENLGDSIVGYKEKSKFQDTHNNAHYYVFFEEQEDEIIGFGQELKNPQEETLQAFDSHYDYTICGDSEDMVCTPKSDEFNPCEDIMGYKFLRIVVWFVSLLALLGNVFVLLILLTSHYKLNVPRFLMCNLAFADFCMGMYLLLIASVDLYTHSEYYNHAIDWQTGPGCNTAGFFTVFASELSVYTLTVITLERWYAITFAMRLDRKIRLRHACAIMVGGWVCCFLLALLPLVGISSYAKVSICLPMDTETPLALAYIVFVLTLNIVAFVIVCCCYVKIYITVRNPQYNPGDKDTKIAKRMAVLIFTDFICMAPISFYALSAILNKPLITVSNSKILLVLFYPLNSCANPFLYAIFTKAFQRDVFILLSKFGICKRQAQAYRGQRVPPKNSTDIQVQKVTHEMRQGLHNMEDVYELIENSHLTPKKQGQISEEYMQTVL
Outline: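 HEK293 cells transfected with human TSHR, suspended in HEPES-buffered HBSS with 70 uM RO 20-1724, were treated with compounds plus TSH at EC80 (4 nM final). cAMP was measured by competitive HTRF (cryptate anti-cAMP antibody, cAMP-d2 acceptor).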

[12] = biological target: Thyrotropin-releasing hormone receptor (Homo sapiens) (UniProt P34981); assay: qHTS for Small Molecule Agonists and Allosteric Enhancers of Human TRH Receptor: Validation Screen for Agonists (AID 493127;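 active = calcium activation more than 3 SD above the typical response in the agonist read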); conditions: TRH receptor agonist cell assay; at 2 µM; stronger effect = higher value
Sequence of Thyrotropin-releasing hormone receptor (Homo sapiens) (P34981 whole entry, looked up): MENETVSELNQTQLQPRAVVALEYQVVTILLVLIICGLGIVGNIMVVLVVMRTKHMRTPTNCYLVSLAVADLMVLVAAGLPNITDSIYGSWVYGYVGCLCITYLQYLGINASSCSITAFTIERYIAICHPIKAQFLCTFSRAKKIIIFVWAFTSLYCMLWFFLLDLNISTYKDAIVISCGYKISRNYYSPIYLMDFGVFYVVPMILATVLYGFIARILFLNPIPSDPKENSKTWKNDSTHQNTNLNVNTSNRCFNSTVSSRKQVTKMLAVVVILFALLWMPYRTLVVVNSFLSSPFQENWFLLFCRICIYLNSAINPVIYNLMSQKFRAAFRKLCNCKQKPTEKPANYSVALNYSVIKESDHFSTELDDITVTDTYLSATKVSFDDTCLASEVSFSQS
Outline: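 TRHR cells loaded with fluo-8 calcium dye; FDSS kinetic fluorescence (Ex 480/Em 530) read at 1 s/cycle after 23 nL compound addition. Agonist-mode calcium response recorded before the 10 nM TRH (EC20) addition.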

[13] = biological target: Galactokinase (Homo sapiens) (UniProt P51570); assay: qHTS Validation Assay for Inhibitors of Human Galactokinase (GALK) (AID 493189)
Sequence of Galactokinase (Homo sapiens) (P51570 whole entry, looked up): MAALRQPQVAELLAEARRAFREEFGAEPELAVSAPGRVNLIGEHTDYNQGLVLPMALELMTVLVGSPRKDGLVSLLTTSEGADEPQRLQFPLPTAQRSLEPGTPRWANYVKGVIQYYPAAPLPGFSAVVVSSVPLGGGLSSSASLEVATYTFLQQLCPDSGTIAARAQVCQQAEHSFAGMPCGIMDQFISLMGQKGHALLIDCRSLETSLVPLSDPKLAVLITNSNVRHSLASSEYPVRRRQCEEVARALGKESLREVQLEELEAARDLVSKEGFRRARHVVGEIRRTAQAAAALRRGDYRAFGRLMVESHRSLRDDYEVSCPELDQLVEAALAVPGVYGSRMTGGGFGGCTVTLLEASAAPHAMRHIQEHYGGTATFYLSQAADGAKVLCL
Outline: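 GALK (5 nM) with 35 uM ATP and 100 uM galactose in HEPES pH8.0, MgCl2, NaCl, DTT, BSA; 1 h at room temperature. Residual ATP read by Kinase-Glo Plus luminescence after 10 min.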

[14] = Validation screen for small molecules that induce DNA re-replication in SW480 colon adenocarcinoma cells (AID 504364)
Outline: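 SW480 cells (250/well) exposed 48 h at 37 C, 5% CO2, then Hoechst-stained 40 min. Nuclear DNA content imaged by fluorescence scanning (405 nm excitation, 500-530 nm emission); re-replication scored as increased nuclei with elevated intensity.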

[15] = biological target: Voltage-gated inwardly rectifying potassium channel KCNH2 (Homo sapiens) (UniProt Q12809); assay: qHTS Assay for Small Molecule Inhibitors of the Human hERG Channel Activity (AID 588834);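 also: lower thallium flux fluorescence means stronger hERG block; nearly all actives have a fitted effect of over 50% in size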; also: potency is read from the fitted curve at half-maximal effect
Sequence of Voltage-gated inwardly rectifying potassium channel KCNH2 (Homo sapiens) (Q12809 whole entry, looked up): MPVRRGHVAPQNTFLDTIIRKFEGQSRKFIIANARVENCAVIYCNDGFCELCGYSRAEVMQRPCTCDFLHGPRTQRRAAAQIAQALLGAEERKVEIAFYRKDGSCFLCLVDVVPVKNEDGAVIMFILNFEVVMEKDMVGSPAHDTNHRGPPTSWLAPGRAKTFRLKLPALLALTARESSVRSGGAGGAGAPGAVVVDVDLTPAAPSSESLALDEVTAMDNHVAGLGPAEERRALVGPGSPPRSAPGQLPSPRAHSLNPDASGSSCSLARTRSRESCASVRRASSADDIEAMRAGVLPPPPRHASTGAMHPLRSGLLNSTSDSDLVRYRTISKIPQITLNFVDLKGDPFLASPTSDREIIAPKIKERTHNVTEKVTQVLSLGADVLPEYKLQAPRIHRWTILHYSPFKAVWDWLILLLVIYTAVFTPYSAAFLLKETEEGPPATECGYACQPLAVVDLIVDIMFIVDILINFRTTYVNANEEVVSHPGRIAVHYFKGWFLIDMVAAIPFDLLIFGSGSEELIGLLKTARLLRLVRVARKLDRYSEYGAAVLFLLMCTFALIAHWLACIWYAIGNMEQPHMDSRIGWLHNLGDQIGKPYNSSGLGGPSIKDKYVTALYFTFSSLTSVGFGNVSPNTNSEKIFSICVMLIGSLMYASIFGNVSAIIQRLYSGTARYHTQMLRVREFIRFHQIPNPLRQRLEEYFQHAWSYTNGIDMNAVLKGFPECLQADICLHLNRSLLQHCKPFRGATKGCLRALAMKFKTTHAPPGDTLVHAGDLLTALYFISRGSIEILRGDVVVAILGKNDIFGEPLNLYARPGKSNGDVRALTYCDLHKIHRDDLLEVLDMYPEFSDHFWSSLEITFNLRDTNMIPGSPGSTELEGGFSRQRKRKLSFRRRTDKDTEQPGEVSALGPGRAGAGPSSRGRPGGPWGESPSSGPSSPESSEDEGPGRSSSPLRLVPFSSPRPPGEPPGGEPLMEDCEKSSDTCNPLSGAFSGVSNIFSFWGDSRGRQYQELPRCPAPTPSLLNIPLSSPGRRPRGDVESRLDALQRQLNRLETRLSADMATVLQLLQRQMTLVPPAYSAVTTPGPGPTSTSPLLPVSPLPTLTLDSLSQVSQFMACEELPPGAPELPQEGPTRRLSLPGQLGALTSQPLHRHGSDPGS
Outline: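 U2OS cells transduced with hERG via BacMam (MOI ~100), plated 2000/well, loaded with FluxOR thallium dye, compound ~10 min, then stimulation buffer; fluorescence decrease read kinetically; AC50 from Hill fits.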

[16] = qHTS for differential inhibitors of proliferation of Plasmodium falciparum line 3D7 (AID 1876); also: potency is read from the fitted curve at half-maximal effect
[17] = qHTS for differential inhibitors of proliferation of Plasmodium falciparum line D10 (AID 1877);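 also: parasites grown with compound for 72 h before DNA staining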; also: potency is read from the fitted curve at half-maximal effect
[18] = biological target: M-phase phosphoprotein 8 (Homo sapiens) (UniProt Q99549); assay: qHTS Validation Assay for Inhibitors for MPP8 Chromodomain Interactions with Methylated Histone Tails (AID 488949); also: nearly all actives have a fitted effect of over 55% in size; also: potency is read from the fitted curve at half-maximal effect
Sequence of M-phase phosphoprotein 8 (Homo sapiens) (Q99549 whole entry, looked up): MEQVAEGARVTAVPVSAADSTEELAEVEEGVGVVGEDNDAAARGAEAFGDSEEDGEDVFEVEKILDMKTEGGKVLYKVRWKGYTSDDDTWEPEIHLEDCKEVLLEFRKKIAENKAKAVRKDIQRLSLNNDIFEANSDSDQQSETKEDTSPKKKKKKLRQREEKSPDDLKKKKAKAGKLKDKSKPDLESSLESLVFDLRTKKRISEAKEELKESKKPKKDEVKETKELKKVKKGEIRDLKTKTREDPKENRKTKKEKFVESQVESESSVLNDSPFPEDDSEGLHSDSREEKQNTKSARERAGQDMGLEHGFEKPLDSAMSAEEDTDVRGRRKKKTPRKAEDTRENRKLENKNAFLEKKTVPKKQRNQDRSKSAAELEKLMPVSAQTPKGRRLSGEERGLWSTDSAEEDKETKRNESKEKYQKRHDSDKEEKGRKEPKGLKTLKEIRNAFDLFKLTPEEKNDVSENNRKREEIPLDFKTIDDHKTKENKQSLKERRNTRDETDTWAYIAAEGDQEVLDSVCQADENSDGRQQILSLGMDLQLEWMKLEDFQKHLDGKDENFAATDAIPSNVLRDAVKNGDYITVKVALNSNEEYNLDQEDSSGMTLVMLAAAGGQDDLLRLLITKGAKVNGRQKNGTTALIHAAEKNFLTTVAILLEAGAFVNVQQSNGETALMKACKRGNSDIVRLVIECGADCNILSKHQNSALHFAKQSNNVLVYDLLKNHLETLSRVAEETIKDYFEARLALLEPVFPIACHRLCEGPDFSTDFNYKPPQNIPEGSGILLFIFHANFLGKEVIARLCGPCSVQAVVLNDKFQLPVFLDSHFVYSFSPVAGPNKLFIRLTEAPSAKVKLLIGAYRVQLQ
Outline: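 MPP8 (50 nM) was preincubated with biotinylated H3(1-18)K9me3 peptide (50 nM) in PBS pH 7.4, 0.01% Tween-20 for 30 min at room temperature, then with compounds for 30 min; binding was detected by AlphaScreen.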

| SMILES | outcome [1] | Potency [2] | Potency [3] | Potency [4] | outcome [5] | Potency [6] | outcome [7] | Potency [8] | Potency [9] | outcome [10] | outcome [11] | activation [12] [%] | outcome [13] | outcome [14] | Potency [15] | Potency [16] | Potency [17] | Potency [18] |
| --- | --- | --- | --- | --- | --- | --- | --- | --- | --- | --- | --- | --- | --- | --- | --- | --- | --- | --- |
| CC(=O)NCCc1ccc(O)c(O)c1 | inactive | inactive | inactive | inactive | inactive | inactive | inactive | inactive | inactive | inactive | inactive | 0.75 | inactive | inactive | inactive | – | – | – |
| Nc1ncnc2c1ncn2[C@@H]1O[C@H](C(=O)NC2CC2)[C@H](O)[C@H]1O | inactive | inactive | inactive | inactive | inactive | inactive | inactive | inactive | inactive | inactive | inactive | 1.12 | inactive | inactive | inactive | inactive | inactive | inactive |
| O=[N+]([O-])c1ccc(CSc2ncnc3c2ncn3[C@@H]2O[C@H](CO)[C@H](O)[C@H]2O)cc1 | inactive | inactive | inactive | – | – | inactive | inactive | inactive | inactive | inactive | inactive | 0.688 | inactive | inactive | – | – | inactive | inactive |
| CN1CCc2cc(Cl)c(O)cc2C(c2ccccc2)C1 (configuration not stated) | inactive | inactive | inactive | 8.91 µM (active) | inactive | inactive | inactive | – | – | inactive | inactive | 1.12 | inactive | inactive | 10 µM (active) | 11.2 µM (active) | 12.6 µM (active) | inactive |
| NC(=S)c1ccc[n+]([C@@H]2O[C@@H](COP(=O)([O-])OP(=O)(O)OC[C@H]3O[C@@H](n4cnc5c(N)ncnc54)[C@H](OP(=O)(O)O)[C@H]3O)C(O)C2O)c1 (some centres not stated) | inactive | inactive | inactive | inactive | inactive | inactive | inactive | inactive | inactive | inactive | inactive | -0.0625 | inactive | inactive | inactive | inactive | inactive | – |
| CC(C)CN(C)c1nc(N)c(C(=O)N=C(N)N)nc1Cl | inactive | inactive | inactive | – | – | inactive | – | 8.28 µM (active) | 10.4 µM (active) | – | inactive | 0.812 | inactive | – | 2 µM (active) | 3.98 µM (active) | 7.08 µM (active) | 44.7 µM (active) |
| CC(C)C[C@H]1C(=O)N2CCCC2[C@]2(O)O[C@](NC(=O)[C@@H]3C=C4c5cccc6[nH]c(Br)c(c56)C[C@H]4N(C)C3)(C(C)C)C(=O)N12 (some centres not stated) | inactive | inactive | inactive | – | inactive | inactive | – | 9.28 µM (active) | 8.28 µM (active) | inactive | inactive | 0.625 | inactive | – | inactive | – | – | inactive |
| CC(=O)[C@@]1(O)CC[C@H]2C3CCC4=CC(=O)CC[C@]4(C)C3CC[C@@]21C (some centres not stated) | inactive | inactive | inactive | inactive | inactive | inactive | inactive | inactive | inactive | inactive | inactive | 1.5 | inactive | inactive | inactive | – | inactive | inactive |
| COc1cc(=O)n(C)c2c(OCC(O)C(C)(C)O)cccc12 (configuration not stated) | inactive | inactive | inactive | inactive | inactive | inactive | inactive | inactive | inactive | inactive | inactive | 0.812 | inactive | inactive | inactive | inactive | inactive | inactive |
| Cc1ccccc1N1CCN(S(=O)(=O)C[C@]23CCC(CC2NC(=O)[C@@H](N)CCS(C)(=O)=O)C3(C)C)CC1 (some centres not stated) | inactive | inactive | inactive | – | inactive | inactive | inactive | inactive | inactive | inactive | inactive | 1 | inactive | inactive | inactive | inactive | – | – |
| COc1ccc(CCNC[C@@H](O)c2ccc(O)cc2)cc1OC | inactive | inactive | inactive | inactive | inactive | inactive | inactive | inactive | inactive | inactive | inactive | – | inactive | inactive | – | inactive | inactive | inactive |
